Experimental data from the supplement of paper PMC8728848.
Many of the other results were omitted from the sample, so the strongest signals are more common in it than they were.

Tests used:
Assay in all cases: glycan array binding signal (z-score within array); higher = stronger binding
Details in all cases: glycan notation: IUPAC condensed, linker removed
[1] = molecular target: Fuc(a1-2)Gal(b1-3)GlcNAc(b1-2)Man(a1-3)[Fuc(a1-2)Gal(b1-3)GlcNAc(b1-2)Man(a1-6)]Man(b1-4)GlcNAc(b1-4)[Fuc(a1-6)]GlcNAc
How it was run: (§1)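 Arrays were curated from the Consortium for Functional Glycomics database, 3228 in total, and kept only where the protein sequence was available. Binding is expressed as a within-array Z-score. This score was averaged across arrays of the same protein sequence at different concentrations or buffers and across linkers, and negative values can be read as non-binding.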

[2] = molecular target: Fuc(a1-2)Gal(b1-3)GlcNAc(b1-3)GalNAc
How it was run: as §1

[3] = molecular target: Fuc(a1-2)Gal(b1-4)[Fuc(a1-3)]GlcNAc(b1-2)Man(a1-3)[Fuc(a1-2)Gal(b1-4)[Fuc(a1-3)]GlcNAc(b1-2)Man(a1-6)]Man(b1-4)GlcNAc(b1-4)[Fuc(a1-6)]GlcNAc
How it was run: as §1

[4] = molecular target: Fuc(a1-2)Gal3S(b1-4)GlcNAc
How it was run: as §1

[5] = molecular target: Fuc(a1-2)[Gal(a1-3)]Gal(b1-4)GlcNAc(b1-3)[Fuc(a1-2)[Gal(a1-3)]Gal(b1-4)GlcNAc(b1-6)]GalNAc
How it was run: as §1

[6] = molecular target: Fuc(a1-2)[GalNAc(a1-3)]Gal(b1-3)GlcNAc
How it was run: as §1

[7] = molecular target: Fuc(a1-2)[GalNAc(a1-3)]Gal(b1-4)GlcNAc(b1-2)Man(a1-3)[Fuc(a1-2)[GalNAc(a1-3)]Gal(b1-4)GlcNAc(b1-2)Man(a1-6)]Man(b1-4)GlcNAc(b1-4)[Fuc(a1-6)]GlcNAc
How it was run: as §1

Fuc(a1-4)GlcNAc = molecular target: Fuc(a1-4)GlcNAc
How it was run: as §1

[8] = molecular target: Gal(a1-3)Gal(b1-3)GlcNAc(b1-3)GalNAc
How it was run: as §1

[9] = molecular target: Gal(a1-3)Gal(b1-3)[Fuc(a1-4)]GlcNAc(b1-2)Man(a1-3)[Gal(a1-3)Gal(b1-3)[Fuc(a1-4)]GlcNAc(b1-2)Man(a1-6)]Man(b1-4)GlcNAc(b1-4)GlcNAc
How it was run: as §1

[10] = molecular target: Gal(a1-3)Gal(b1-4)GlcNAc(b1-2)Man(a1-3)[Gal(a1-3)Gal(b1-4)GlcNAc(b1-2)Man(a1-6)]Man(b1-4)GlcNAc(b1-4)GlcNAc
How it was run: as §1

[11] = molecular target: Gal(a1-4)Gal(b1-4)GlcNAc(b1-2)Man(a1-3)[Gal(a1-4)Gal(b1-4)GlcNAc(b1-2)Man(a1-6)]Man(b1-4)GlcNAc(b1-4)GlcNAc
How it was run: as §1

Gal(b1-3)GlcNAc6S = molecular target: Gal(b1-3)GlcNAc6S
How it was run: as §1

[12] = molecular target: Gal(b1-3)[Fuc(a1-4)]GlcNAc
How it was run: as §1

[13] = molecular target: Gal(b1-4)GalNAc(a1-3)[Fuc(a1-2)]Gal(b1-4)GlcNAc
How it was run: as §1

Gal(b1-4)GlcNAc(b1-2)Man = molecular target: Gal(b1-4)GlcNAc(b1-2)Man
How it was run: as §1

[14] = molecular target: Gal(b1-4)GlcNAc(b1-3)Gal(b1-4)GlcNAc(b1-2)Man(a1-3)[Gal(b1-4)GlcNAc(b1-3)Gal(b1-4)GlcNAc(b1-2)Man(a1-6)]Man(b1-4)GlcNAc(b1-4)GlcNAc
How it was run: as §1

[15] = molecular target: Gal(b1-4)GlcNAc(b1-3)Gal(b1-4)GlcNAc(b1-3)Gal(b1-4)GlcNAc(b1-2)Man(a1-3)[Gal(b1-4)GlcNAc(b1-3)Gal(b1-4)GlcNAc(b1-3)Gal(b1-4)GlcNAc(b1-2)Man(a1-6)]Man(b1-4)GlcNAc(b1-4)GlcNAc
How it was run: as §1

[16] = molecular target: Gal(b1-4)GlcNAc(b1-3)Gal(b1-4)GlcNAc(b1-3)Gal(b1-4)GlcNAc(b1-3)Gal(b1-4)GlcNAc(b1-2)Man(a1-3)[Gal(b1-4)GlcNAc(b1-3)Gal(b1-4)GlcNAc(b1-3)Gal(b1-4)GlcNAc(b1-3)Gal(b1-4)GlcNAc(b1-2)Man(a1-6)]Man(b1-4)GlcNAc(b1-4)GlcNAc
How it was run: as §1

[17] = molecular target: Gal(b1-4)GlcNAc(b1-3)Gal(b1-4)GlcNAc(b1-3)Gal(b1-4)GlcNAc(b1-3)Gal(b1-4)GlcNAc(b1-2)Man(a1-3)[Gal(b1-4)GlcNAc(b1-3)Gal(b1-4)GlcNAc(b1-3)Gal(b1-4)GlcNAc(b1-3)Gal(b1-4)GlcNAc(b1-2)Man(a1-6)]Man(b1-4)GlcNAc(b1-4)[Fuc(a1-6)]GlcNAc
How it was run: as §1

[18] = molecular target: Gal(b1-4)GlcNAc(b1-3)Gal(b1-4)GlcNAc(b1-3)Gal(b1-4)GlcNAc(b1-3)Gal(b1-4)GlcNAc(b1-3)Gal(b1-4)GlcNAc(b1-2)Man(a1-3)[Gal(b1-4)GlcNAc(b1-3)Gal(b1-4)GlcNAc(b1-3)Gal(b1-4)GlcNAc(b1-3)Gal(b1-4)GlcNAc(b1-3)Gal(b1-4)GlcNAc(b1-2)Man(a1-6)]Man(b1-4)GlcNAc(b1-4)[Fuc(a1-6)]GlcNAc
How it was run: as §1

[19] = molecular target: Gal(b1-4)GlcNAc(b1-3)Gal(b1-4)GlcNAc(b1-3)[Gal(b1-4)GlcNAc(b1-3)Gal(b1-4)GlcNAc(b1-6)]GalNAc
How it was run: as §1

Gal6S(b1-3)GlcNAc6S = molecular target: Gal6S(b1-3)GlcNAc6S
How it was run: as §1

Gal6S(b1-4)GlcNAc = molecular target: Gal6S(b1-4)GlcNAc
How it was run: as §1

[20] = molecular target: GalNAc(a1-3)GalNAc(b1-3)Gal(a1-4)Gal(b1-4)Glc
How it was run: as §1

[21] = molecular target: GalNAc(b1-3)Gal(a1-4)Gal(b1-4)GlcNAc
How it was run: as §1

B1: TIM1 (protein)
chain: ADGIQSVKVGGEAGPSVTLPCHYSGAVTSMCWNRGSCSLFTCQNGIVWTNGTHVTYRKDTRYKLLGDLSRRDVSLTIENTAVSDSGVYCCRVEHRGWFNDMKITVSLEIVPPHHHHHH
In the case of B1, the “glycan array binding signal (z-score)” value [1] is reported as -0.132, the “glycan array binding signal (z-score)” value [2] is reported as -0.153 and the “glycan array binding signal (z-score)” value [3] is reported as 0.121. The “glycan array binding signal (z-score)” value [4] was -0.264, the “glycan array binding signal (z-score)” value [5] was 1.94 and the “glycan array binding signal (z-score)” value [6] was -0.189. The “glycan array binding signal (z-score)” value [7] was -0.187, the “glycan array binding signal (z-score)” value (Fuc(a1-4)GlcNAc) was 8.15 and the “glycan array binding signal (z-score)” value [8] was -0.169. For the same binder, the “glycan array binding signal (z-score)” value [9] was 0.01, the “glycan array binding signal (z-score)” value [10] was 0.343 and the “glycan array binding signal (z-score)” value [11] was -0.176. The “glycan array binding signal (z-score)” value (Gal(b1-3)GlcNAc6S) was -0.212, the “glycan array binding signal (z-score)” value [12] was -0.25 and the “glycan array binding signal (z-score)” value [13] was -0.212. The “glycan array binding signal (z-score)” value (Gal(b1-4)GlcNAc(b1-2)Man) was 0.009, the “glycan array binding signal (z-score)” value [14] was 7.65 and the “glycan array binding signal (z-score)” value [15] was 3.39. The “glycan array binding signal (z-score)” value [16] was 0.208, the “glycan array binding signal (z-score)” value [17] was 0.223 and the “glycan array binding signal (z-score)” value [18] was -0.05. For the same binder, the “glycan array binding signal (z-score)” value [19] was 2.45, the “glycan array binding signal (z-score)” value (Gal6S(b1-3)GlcNAc6S) was -0.043 and the “glycan array binding signal (z-score)” value (Gal6S(b1-4)GlcNAc) was -0.175. For the same binder, the “glycan array binding signal (z-score)” value [20] was -0.178 and the “glycan array binding signal (z-score)” value [21] was 0.287.
